Test results: PubChem BioAssay (NCI)
About 83,000 compounds went through this panel and 20% of them were active in at least one assay; those are over-represented in the sample as a whole.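 Single-dose data. Exposure time 48 hours. Values below 10 considered active.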 Values without a mark were called inactive. Active and inactive are the calls of the source.

What follows are compounds tested on HS 578T breast (assay: NCI-60 one-dose screen, 48 h (100 = growth as untreated, 0 = no growth, -100 = all killed)). Conditions: 10 µM unless noted.
Protocol: Growth inhibition of the HS 578T human tumor cell line is measured as a screen for anti-cancer activity. Cells are grown in 96 well plates and exposed to the test compound for 48 hours. Compounds are tested at a single concentration, which is 10^-5 M for most compounds. The reported endpoint is percent growth (GI% or GIPRCNT), where numbers from 0 - 100% represent growth inhibition, and numbers from -100% - 0 represent cell death. For example, a value of 40 represents 60% growth inhibition. A value of 0 means no net growth occurred over the course of the experiment. A value of -40 indicates 40% of cells at the beginning of the experiment died by the end of the experiment. A value of -100 means all cells are dead at the end of the experiment.
NCI-60 Human Tumor Cell Lines Screen was performed using the standard one-dose NCI protocol, which is described in more detail at https://dtp.cancer.gov/discovery_development/nci-60/default.htm.
Compounds with GIPRCNT values below 10 were considered active. Activity score was based on GIPRCNT using the following formula: […]
Score is 0 for GIPRCNT values of 100 or above, 50 for GIPRCNT values of 0, and 100 for GIPRCNT values of -100.

Compound | growth
CC12CC[C@@H]3[C@]4(C)COC(c5cn[nH]c5-c5ccc(Br)cc5)O[C@@H]4CC[C@@]3(C)[C@@H]1CC(C1=CCOC1=O)O2 (stereo not given in full) | 55.6%
Cn1cc(-c2nc(N)nnc2-c2c[nH]c3ccc(Br)cc23)c2cc(Br)cnc21 | 30.2%
Cn1cc(NC(=O)c2cc(NC(=O)c3ccc(C#Cc4ccccc4)cc3)cn2C)cc1C(=O)NCCCN1CCOCC1 | 95.9%
CCCCNC(=S)Nc1ccc(OCc2nc3ccccc3[nH]2)cc1 | 92.3%
CC(C)CSc1nc(NCCc2c[nH]c3ccccc23)c(C#N)c(-c2ccccc2)n1 | 48.2%
Cc1ccc(S(=O)(=O)c2nc(S(=O)(=O)c3ccc(C)cc3)c(Cl)s2)cc1 | 86.5%
COc1ccc(/C=C/c2nc3ccccc3c(=O)n2CC(=O)Nc2ccc(Cl)cc2)cc1 | 23.3%
COc1ccc(C(=O)/C=C/c2cccnc2)cc1S(N)(=O)=O | 89.9%
CCN(CC)CCOc1ccc(Nc2ncc3cc(-c4ccc(O)c(C#N)c4)c(=O)n(C)c3n2)cc1 | 76.5%
C=C1CCC2C3(C)COC(c4ccc(F)cc4)OC3CCC2(C)C1C/C=C1/C(=O)OCC1O (stereo not given) | -5.65% (active)
CCN1C(=O)/C(=N\N=C(/C)c2ccc3c(c2)Nc2ccccc2S3)c2cc(Cl)ccc21 | 80%
N/C(=N\c1nc2ccccc2s1)NC(=O)Nc1ccc(Cl)cc1Cl | -26.7% (active)
CCCCCCCCc1ccc(C(=O)Nc2ccc(C)cc2C(=O)O)cc1C | 93.1%
CC(=O)/C=C/c1cccc2c1C(=O)NC(C)(c1cc3cc(Br)ccc3oc1=O)N2 (stereo not given) | 46.6%
C#C[C@]1(O)CC[C@H]2[C@@H]3CC=C4c5sc(-c6ccc([N+](=O)[O-])cc6)nc5CC[C@]4(C)[C@H]3CC[C@@]21C | 29.6%
CN1CCN(c2ccc3c(c2)nc(NNC(=O)c2cnccn2)c2cccn23)CC1 | 34.1%
COc1ccc(/C=C/c2nc3ccccc3nc2Nc2cccc(C)c2)cc1 | 92.3%
CC(=O)OC[C@@]1(C)C2CC[C@]3(C)C(CC=C4C5CC(C)(C)CC[C@]5(C(=O)Nc5ccc(Br)cc5)CC[C@]43C)[C@@]2(C)C[C@@H](OC(C)=O)[C@@H]1OC(C)=O (stereo not given in full) | 80.5%
Brc1ccc(-c2n(Cc3ccc4ccccc4c3)c(-c3ccccc3)c(-c3ccccc3)[n+]2Cc2ccc3ccccc3c2)cc1 | -46.3% (active)
CCN1C(=O)N(CC)C2NNC(Sc3c(C(=O)O)c4ccccc4n(C4CCCC4)c3=O)=NC21 (stereo not given) | 7.18% (active)

Compound | growth
CN1CCN(Cc2ccc(C(=O)Nc3cccc(C#Cc4cccc5[nH]nc(N)c45)c3)cc2C(F)(F)F)CC1 | -17.5% (active)
Cn1cc(-c2cc(N)n3nc(-c4cn(C)c5ccccc45)cc3n2)c2cc(Br)ccc21 | -7.42% (active)
CC(=O)Oc1ccc(/C=C/C(=O)N[C@@H](Cc2ccccc2)C(O)C(=O)NCc2ccccc2)cc1OC(C)=O (stereo not given in full) | 84.8%
O=C(C1=CNC(=S)NC1c1ccc(O)cc1)c1cc2ccccc2oc1=O (stereo not given) | 97.8%
CC1(C)CC[C@]2(C(=O)O)CC[C@]3(C)C(=CCC4[C@@]5(C)C[C@@H](O)[C@@H]6OC(c7ccc(F)cc7)OC[C@@]6(C)C5CC[C@]43C)C2C1 (stereo not given in full) | 48.1%
CCOC(=O)/C=C/c1cccc2c1C(=O)NC(C)(c1cc3cc(Cl)ccc3oc1=O)N2 (stereo not given) | 41%
COc1ccc(C2(SCCNCc3cc(N(C)C)ccn3)c3ccccc3C=Cc3ccccc32)cc1 | -3.79% (active)
O=C1/C(=C/C2=Cc3ccccc3OC2)SC(=S)N1c1ccccc1F | 105%
O=C(COc1ccc(NC(=O)Nc2ccc(Cl)c(Cl)c2)cc1)N=Nc1c(O)[nH]c2ccc(Br)cc12 | -5.94% (active)
Cn1cc(-c2cc(N)n3nc(-c4cn(C)c5ncc(Br)cc45)cc3n2)c2cc(Br)cnc21 | 55.1%
COc1ccc(-c2ccnc(SCc3cc4cc(Cl)ccc4[nH]c3=O)n2)cc1 | -5.84% (active)
COc1ccc(C(=O)/C=C/c2cccc(Cl)c2Cl)cc1S(N)(=O)=O | 35.6%
O=C(c1ccc(OCCN2CCOCC2)cc1)C1[C@H](c2ccc(Cl)cc2)[C@@H](c2ccccc2)NC12C(=O)Nc1ccc(Cl)cc12 (stereo not given in full) | 59.1%
COc1cc(OC)cc(C(=O)Nc2cccc(-c3cn(-c4ccc(S(N)(=O)=O)cc4)nn3)c2)c1 | 70.3%
COc1cc2c(c(OC)c1OC)C(=O)CC(c1cccc(NC(=O)c3cc([N+](=O)[O-])ccc3Cl)c1)O2 (stereo not given) | 15.1%
C#CCOc1cc(N(CC)CC)ccc1C(C(=O)NC(C)(C)C)N(C(=O)C1CCc2cc(F)ccc2O1)c1cc(C)cc(C)c1 (stereo not given) | 53.7%
COc1ccc(-c2nc(SC(C)C)nc(NCCc3c[nH]c4ccccc34)c2C#N)cc1 | 36.3%
CC12CC[C@@H]3[C@]4(C)COC(c5c(F)cccc5F)O[C@@H]4CC[C@@]3(C)[C@@H]1CC(C1=CCOC1=O)O2 (stereo not given in full) | 81.2%
Cn1cc(-c2nc(N)nnc2-c2c[nH]c3ccc(F)cc23)c2cccnc21 | 15.1%
CC1(C)CC[C@]2(C(=O)Nc3ccc(Br)cc3)CC[C@]3(C)C(=CCC4[C@@]5(C)C[C@@H](O)[C@H](O)[C@@](C)(CO)C5CC[C@]43C)C2C1 (stereo not given in full) | -0.476% (active)
